Data published in PubChem BioAssay AID504329 (Southern Research Specialized Biocontainment Screening …, 2011).
The campaign covered roughly 340,000 compounds. About 1,000 (0.29%) were called active. Only a sample is shown. Entries with a potency or affinity are not part of this list. Values without a mark were called inactive. Rule as the data show it: inconclusive = inhibition above about 27% without an active follow-up result; inactive = below that.

Assay: NS1A inhibition, H1N1 influenza, cell based functional assay (AID 504329)
Settings: percent inhibition, at 12.5 µM, stronger effect = higher value

Row | Compound | inhibition [%]
1 | Nc1nn(-c2ccccc2)nc1C(=O)OCc1ccccc1F | 1.7
2 | CC(=O)c1sc(NC(=O)c2ccc(Cl)cc2)nc1C | 0.95
3 | CC1CN(c2ccc([N+](=O)[O-])cc2C(=O)N2CCOCC2)CC(C)N1 (configuration not stated) | -4.9
4 | CC(=O)Nc1cccc(NC(=O)CSc2nnc3ccc(-c4cccnc4)nn23)c1 | 2.74
5 | CC1(C)Nc2ccc(O)cc2-c2c1ssc2=S | 19
6 | CCOc1ccc2c(c1)-c1c(ssc1=S)C(C)(C)N2 | 21.5
7 | CC1CCCN(C(=O)CNC(=O)c2cccs2)C1 (configuration not stated) | -11.6
8 | O=Cc1ccc(Cl)c(Cl)c1 | -13.3
9 | COc1ccc(C)cc1NCC(=O)Nc1ccc(C(C)(C)C)cc1 | -0.26
10 | O=C(COc1cccc2ccccc12)N1CCN(c2ccccn2)CC1 | 0.39
11 | O=C(CSc1nccc2ccccc12)N1CCN(c2ccccn2)CC1 | 9.51
12 | Cc1cccc(OCC(=O)NCC(=O)N/N=C/c2cc(Br)ccc2OCc2ccccc2)c1 | 9.61
13 | COc1cc(O)c(C(CCN2CCCC2)c2ccc(N(C)C)cc2)c(OC)c1 (configuration not stated) | 26.1
14 | COc1ccc(C(CCN2CCN(c3ccccc3)CC2)c2c(O)cc(OC)cc2OC)cc1 (configuration not stated) | 15.3
15 | COc1cc(OC)c2ccc(=O)oc2c1C(CCN1CCCC1)c1ccc(N(C)C)cc1 (configuration not stated) | 21.8
16 | COc1cc(OC)c2ccc(=O)oc2c1C(CCN1CCCCC1)c1ccc(N(C)C)cc1 (configuration not stated) | 9.04
17 | NC(=O)CCN1CCN(C(=O)c2ccc3nc(Cc4cccc(Cl)c4)oc3c2)CC1 | -5.64
18 | CCOC(=O)c1c(NC(=O)COC(=O)Cc2n[nH]c(=O)c3ccccc23)sc(C(=O)N(C)C)c1C | -4.28
19 | CCOc1ccccc1/C=N/Nc1ccccc1[N+](=O)[O-] | 28.9
20 | COc1ccccc1/C=N\Nc1ccccc1[N+](=O)[O-] | 9.18
21 | O=[N+]([O-])c1ccccc1N/N=C\c1ccccc1Cl | 1.01
22 | O=[N+]([O-])c1ccc(N/N=C/c2c[nH]c3ccccc23)cc1 | 7.03
23 | CCCOc1ccc(/C=N/Nc2ccccc2[N+](=O)[O-])c(O)c1 | 3.15
24 | CCCOc1ccc(/C=N/Nc2ccc(C(=O)O)cc2)c(OCCC)c1 | 10.8
25 | Cc1cccc(NC(=O)Cn2nc(-c3ccco3)ccc2=O)c1C | 0.81

Row | Compound | inhibition [%]
26 | COC(C[C@H](O)C[C@@H](O)[C@H](C)OCc1ccccc1)OC | -2.93
27 | CCCCOCCCNC(=S)Nc1ccc(S(=O)(=O)N2CCOCC2)cc1 | 0.29
28 | CCCCC1=C(C(=O)OCC)C(C(=O)OCC)Oc2ccccc21 (configuration not stated) | -8.03
29 | COc1ccc(CN(CC(=O)NCc2ccccc2)C(=O)CCC(=O)Nc2ccccn2)cc1 | -6.86
30 | C/C=C(\C)CN1CCC(n2nccc2NC(=O)CCCc2ccccc2)CC1 | -5.21
31 | CCCN(CC(=O)Nc1ccccc1C)C(=O)c1ccc(=O)n(Cc2ccccc2)n1 | 5.93
32 | CN(C)N1C(N)=C(C#N)C(c2cccnc2)C2=C1CCCC2=O (configuration not stated) | 0.98
33 | COc1ccc(Cl)cc1NS(=O)(=O)c1cn(C)nc1C | -6.95
34 | Cc1c(C)n(Cc2ccccc2)c2ccc(C(=O)OCCN(C)C)cc12 | 18.7
35 | Cc1c(C)n(CCN(C)C)c2ccc(C(=O)OCCN(C)C)cc12 | -4.19
36 | CCn1ccnc1CN(C)Cc1cn(-c2cc(C)ccc2C)nc1-c1ccccc1 | 7.7
37 | Cc1ccc(C)c(-n2cc(CNCCCn3cccn3)c(-c3ccccc3)n2)c1 | -27.8
38 | CCOC(=O)C1(C(=O)OCC)NC(=O)CC1C (configuration not stated) | 1.41
39 | C/C(=N\NC(=O)c1cc(C)nc2ccccc12)c1ccncc1 | 7.15
40 | C/C(=N\NC(=O)c1cc(C)nc2ccccc12)c1ccco1 | -1.27
41 | NNC(=O)c1cc(-c2cccs2)nc2ccccc12 | 25.3
42 | O=C(N/N=C/c1ccc2ncccc2c1)c1cc(-c2cccs2)nc2ccccc12 | -4.78
43 | COc1ccc(CC(=O)Nc2nc(-c3ccncc3)cs2)cc1 | 3.49
44 | Cc1nn(-c2ccccc2)c(N2CCCC2)c1/C=N/NC(=O)c1ccccc1O | -10.1
45 | O=C(Oc1ccc(/C=N/NC(=O)c2ccccc2O)cc1)c1ccccc1 | 1.64
46 | CCOC(=O)C1CCCN(C(=O)C2CCN(Cc3nc(-c4ccc(Cl)cc4)oc3C)CC2)C1 (configuration not stated) | -0.69
47 | COC(=O)c1ccc(COc2ncnc3ccccc23)o1 | 2.36
48 | CC1=C/C(=C(\c2ccc(O)c(C)c2)c2ccccc2S(=O)(=O)O)C=CC1=O | -2.96
49 | CC1=C/C(=C(/c2ccc(O)c(C)c2)c2ccccc2S(=O)(=O)O)C=CC1=O | 12.6
50 | O=[N+]([O-])c1ccc([N+](=O)[O-])c(Nc2ccc(N3CCOCC3)cc2)c1 | -0.167

Row | Compound | inhibition [%]
51 | O=[N+]([O-])c1ccc(N2CCOCC2)c([N+](=O)[O-])c1 | 4.03
52 | NC(=O)c1ccccc1N/C=C/C(=O)c1ccccc1 | 1.83
53 | COc1ccc(Cn2c(=O)[nH]c3cc(C(=O)N4CCN(c5ccc(OC)cc5)CC4)ccc3c2=O)cc1 | -8.57
54 | Cc1ccc(NC(=O)COC(=O)Cn2ccc(C(F)(F)F)n2)cc1Cl | 0.4
55 | CN=c1scc(-c2ccco2)n1/N=C/c1ccc(O)c(O)c1 | 19.1
56 | CCN=c1scc(-c2ccco2)n1/N=C/c1ccc(OC)c(O)c1 | 28.8
57 | CN(CC(=O)Nc1ccccc1Cl)C(=O)C1CCN(C(=O)c2ccc(F)cc2)CC1 | -9.67
58 | Cc1cc(C(=O)Nc2cccc(S(=O)(=O)N3CCOCC3)c2)c2ccccc2n1 | -7.61
59 | O=C(C[n+]1ccccc1)N/N=C/c1cc(Br)ccc1F | 2.1
60 | COc1ccc(Br)cc1/C=N/NC(=O)C[n+]1ccccc1 | -3.17
61 | O=C(C[n+]1ccccc1)N/N=C/c1ccc(Br)cc1 | 3.75
62 | O=C(Cc1ccccc1)N/N=C/c1cc(Br)cc(Br)c1O | -3.61
63 | O=S(=O)(NN1CCOCC1)c1ccc(Br)cc1 | -5.55
64 | COc1ccc(/C=N/NC(=O)C2c3ccccc3-c3ccccc32)cc1 | 1.63
65 | CCNC(=S)NNC(=O)c1ccncc1 | -6.57
66 | CCOC(=O)C1CCN(/C=C2\C(=O)NC(=S)N(CC)C2=O)CC1 | 1.72
67 | Cc1ccc(/C=C2\C(=O)NC(=S)N(c3ccccc3F)C2=O)s1 | -6.98
68 | Cc1ccccc1SCC(=O)NNC(=O)c1ccccc1O | -9.27
69 | COc1ccc(/C=C2/C(=O)NC(=S)N(C3CC3)C2=O)cc1CN1C(=O)c2ccccc2C1=O | -5.91
70 | O=C(NNC(=O)c1ccccc1Cl)c1ccccc1Cl | -1.97
71 | O=C1/C(=C/c2cccs2)NC(=S)N1C1CC1 | 25.9
72 | O=C(NNC(=O)C1CC=CCC1)c1ccccc1Cl (configuration not stated) | -13.4
73 | Cc1cccc(NC(=O)COc2ccc(/C=N\n3cnnc3)cc2)c1 | -2.09
74 | CS(=O)(=O)N1CCN(C(=O)Cc2ccc(Br)cc2)CC1 | -21.4
75 | O=C(O)/C=C/c1cn(-c2ccccc2)nc1-c1ccccc1 | -7.13

Row | Compound | inhibition [%]
76 | CCOc1ccc(C(C(=O)NC2CCCCC2)N(C(=O)c2ccccn2)c2cccnc2)cc1 (configuration not stated) | -3.97
77 | CCCCCCCCNc1nc(Cl)nc(NCc2ccco2)n1 | -0.33
78 | O=C(O)c1ccccc1NS(=O)(=O)c1cccc2nsnc12 | -1.24
79 | O=C(N/N=C/c1c(O)n(C2CCCCC2)c(=S)[nH]c1=O)c1ccccc1O | -5.43
80 | O=C(NNC(=S)NC1CCCCC1)c1ccccc1O | 5.32
81 | Cn1nccc1C(=O)Nc1sc2c(c1C(N)=O)CCCC2 | -3.24
82 | Oc1ccc(CNc2ccccc2)c2cccnc12 | 10.6
83 | Oc1cc2c(cc1CN1CCc3ccccc3C1)OCO2 | 13.1
84 | O=C(Oc1c(CN2CCOCC2)cc(Cl)c2cccnc12)c1ccc(F)cc1 | 5.6
85 | Oc1ccc(CNc2ccc(F)cc2)c2cccnc12 | 28.1
86 | O=c1oc2ccccc2c(O)c1Cc1cc(Cl)c2cccnc2c1O | -5.95
87 | Oc1c(I)cc(Cl)c2cccnc12 | -16.7
88 | Oc1ccc(CNc2ccccc2F)c2cccnc12 | 12.8
89 | CN1CCN(Cc2cc(Cl)c3cccnc3c2OC(=O)c2cccs2)CC1 | -0.27
90 | CC(=O)OCC(=O)c1ccc2ccn(C(C)=O)c2c1 | 2.53
91 | c1ccc(CN(Cc2cccs2)C(c2cccs2)c2nnnn2C2CCCC2)cc1 (configuration not stated) | 4.12
92 | CSc1cc(-c2ccc(Cl)cc2)c(C(=O)N2CCCC2)s1 | -3.23
93 | O=S(=O)(c1cc(F)ccc1F)N1CCN(C2CCCCC2)CC1 | 0.25
94 | Cn1c(=Nc2ccccc2)sc2ccccc21 | 9.39
95 | COc1ccc(N=c2sc3ccccc3n2C)cc1 | 1.52
96 | O=C(COC(=O)/C=C/c1cccc(Cl)c1)NC1CCCC1 | -4.83
97 | CC(C)(C)c1ccc(-c2n[nH]c(=S)n2CC2CCCO2)cc1 (configuration not stated) | 3.44
